Source: PubChem (National Center for Advancing Translational Sciences (NCATS))
Most compounds without a hit are left out; they make up all but 0.59% or so of the library.
B2AR arrestin – beta2AR (human) beta-arrestin recruitment activity. Potency, µM (series often up to 46.1 µM), actives largely listed as activators. 0.02% of 330,000 active. beta-arrestin recruitment to beta2AR, cell-based reporter. P07550; also: nearly all actives have a fitted effect of over 65% in size
Chronic BCR inh – inhibitors of chronic active B-cell receptor signaling. ABC-DLBCL IkBa-CBG/CBR reporter, luminescence ratio, 4 h. Potency, µM (top dose mostly 46.1 µM), most hits filed as inhibitors. 0.05% of 340,000 active; active = well fitted inhibition curve with a large enough effect in the signal ratio, with a control signal flat, not every such curve was filed as active; inconclusive = small, poorly fitted or top-dose-only effect, or effect the other way, or a change in a side signal; the % refers to the signal ratio
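Doxycycline induced both beetle luciferases in TMD8 lymphoma cells; IKK-driven degradation limits the IkappaBalpha-fused green signal, while red luminescence normalises for cell number and nonspecific effects. Compounds tested up to 46 uM, 4 hrs.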
RXFP1 ag – agonists of human relaxin receptor RXFP1. Potency, µM (top dose mostly 57.5 µM), actives largely listed as activators. HEK293T-RXFP1 cAMP TR-FRET, 30 min; response scale: percent of porcine relaxin response, buffer zero. AID 2676. 0.3% of 370,000 active; also: nearly all actives have a fitted effect of over 60% in size
Target sequence (Q9HBX9 whole entry, looked up): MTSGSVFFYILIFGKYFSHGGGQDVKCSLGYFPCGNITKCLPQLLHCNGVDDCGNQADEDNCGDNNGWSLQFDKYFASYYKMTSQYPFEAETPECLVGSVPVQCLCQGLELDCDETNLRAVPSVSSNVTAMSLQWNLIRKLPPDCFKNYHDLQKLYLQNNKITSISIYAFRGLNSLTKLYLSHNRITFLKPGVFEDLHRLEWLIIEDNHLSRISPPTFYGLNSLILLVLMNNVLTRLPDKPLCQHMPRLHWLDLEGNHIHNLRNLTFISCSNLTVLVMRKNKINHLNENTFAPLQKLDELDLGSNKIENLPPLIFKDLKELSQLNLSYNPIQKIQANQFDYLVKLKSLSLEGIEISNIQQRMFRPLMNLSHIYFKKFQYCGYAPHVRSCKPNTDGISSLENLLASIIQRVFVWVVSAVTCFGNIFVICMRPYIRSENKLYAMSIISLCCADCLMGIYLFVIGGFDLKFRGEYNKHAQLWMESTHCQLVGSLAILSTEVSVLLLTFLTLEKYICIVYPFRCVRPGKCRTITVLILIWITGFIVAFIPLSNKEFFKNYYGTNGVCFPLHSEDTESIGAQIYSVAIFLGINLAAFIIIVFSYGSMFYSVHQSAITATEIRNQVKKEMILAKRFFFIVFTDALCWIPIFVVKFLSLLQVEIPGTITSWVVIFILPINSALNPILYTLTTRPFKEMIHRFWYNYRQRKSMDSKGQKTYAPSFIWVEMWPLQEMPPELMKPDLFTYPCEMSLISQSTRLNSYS
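HEK293T cells stably expressing RXFP1 were pretreated with the PDE4 inhibitor Ro 20174, exposed to compounds for 30 min at 37C, lysed, and cAMP was read by TR-FRET. Data normalized to buffer (basal) and 29 nM porcine relaxin (100%).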
RXFP1 antag – antagonists of human relaxin receptor RXFP1; AID 1259400; HEK293-RXFP1, relaxin-stimulated cAMP HTRF, 30 min; stronger effect = lower value; 0.59% of 350,000 active; Q9HBX9; activity change, negative = inhibition, % at 57.5 µM;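 active = activity change of -60% or lower, but not beyond a set lower limit; inconclusive = change between -60% and -40%, or beyond the set limit; inactive = change above -40%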
Numbers stand for hits; – = inactive; ? = inconclusive; · = no result shown; ! = not active in a repeat. Unless noted, calls follow the shape of the dose curve; as a rule, active = well fitted activation curve with a large enough effect; inconclusive = small, poorly fitted or top-dose-only effect; inactive = flat fitted curve, though single readings scatter.

SMILES	B2AR arrestin	Chronic BCR inh	RXFP1 ag	RXFP1 antag
CC(C)(C)NNC(=S)Nc1cccc(C(F)(F)F)c1	?	7.9µM	–	–
CCn1c(SCC(=O)Nc2ccc(NC(C)=O)cc2)nc2c1c(=O)n(C)c(=O)n2C	–	?	16µM	–
Cc1nnc2ccc(-c3cccc(NC(=O)c4ccc(Br)o4)c3)nn12	–	?	–	-75
CC1=NN(C(N)=S)C(=O)C1N=Nc1ccccc1O (stereo not given)	–	–	–	–
Cc1ccc(C)c(NC(=O)C(Cc2ccccc2)N2Cc3ccccc3C2=O)c1 (stereo not given)	·	·	–	–
Cc1cccc(CN2C(=O)c3ccccc3Sc3ccc(C(=O)N4CCCC4)cc32)c1	·	–	–	-112
CCC(=O)C(Cc1ccccc1)(Cc1ccccc1)CC(C)N(C)C (stereo not given)	·	·	·	–
Cc1cc(Cl)ccc1OCC(=O)N(Cc1ccc(N(C)C)cc1)CC1CCCO1 (stereo not given)	·	·	–	–
O=C(NCc1ccc(Cl)cc1)C1CCN(S(=O)(=O)c2ccc(N3CCCC3=O)cc2)CC1	–	–	–	-65.7
CSC(=Nc1ccccc1)N=C(SCc1ccccc1)N(C)C	·	·	·	-100
Cc1ccnc(Nc2nc(-c3ccc(Cl)cc3)cs2)c1	–	?	–	–
CCOc1cc(/C=C(\C#N)C(=O)Nc2cccc(C(=O)O)c2)cc(Br)c1OC(=O)c1ccc(OC)cc1	–	?	–	-89
CCOc1cc(C(=O)NCC(=O)N2CCC3(CC2)NCCc2[nH]cnc23)cc(OCC)c1OCC	–	–	–	-118.8
COc1cc(NC(=O)CCc2nnc3ccc(N4CCN(c5cccc(OC)c5)CC4)nn23)cc(OC)c1	–	–	15.8µM	–
NC(=S)N/N=C/c1ccc(-n2nncc2-c2ccc(Cl)cc2)cc1	–	?	–	-73
CC(C)(C)c1ccc(C(=O)NCC(c2cccnc2)N2CCc3ccccc3C2)cc1 (stereo not given)	·	·	–	-76.9
CC(C)OC(=O)OCOP(=O)(CO[C@H](C)Cn1cnc2c(N)ncnc21)OCOC(=O)OC(C)C	·	·	·	–
COc1cc(C)c(C(=O)CC(=O)c2c(C)cc(OC)cc2C)c(C)c1	·	·	·	-66
O=C(N/N=C/c1ccc(OC(=O)c2ccccc2Cl)cc1)c1cc(O)cc(O)c1	–	?	–	-85.0
c1ccc(OCCOCCN2CCN(C(c3ccccc3)c3ccccc3)CC2)cc1	–	?	–	–
CCc1ccc(CN2CCCC(C(=O)Nc3ccccc3-c3ccc(OC)cc3)C2)o1 (stereo not given)	–	?	–	-77.1
Cc1ccc(C(=O)Nc2ccccc2Oc2ccccc2)o1	·	·	·	–
O=C(NCc1ccccn1)c1ccc(Cn2c(=S)[nH]c3ccccc3c2=O)cc1	–	?	–	-77
ClC(Cl)(c1nnnn1-c1ccccc1)c1nnnn1-c1ccccc1	–	–	–	-91.0
O=C(CCn1c(=S)[nH]c2cc3c(cc2c1=O)OCO3)NCc1cccc(Cl)c1	–	–	?	?
SMILES	B2AR arrestin	Chronic BCR inh	RXFP1 ag	RXFP1 antag
COc1ccc(CN(C)C(=O)c2cc(-c3ccccc3)nc3ccc(C)cc23)c(OC)c1OC	–	–	–	–
Nc1c(I)cc(I)c(C(=O)N(CCC(=O)O)c2ccccc2)c1I	·	·	·	–
CCOC(=O)C1CCN(S(=O)(=O)c2ccc(N3CCCCS3(=O)=O)cc2)CC1	·	·	–	–
CCn1cc(C(=O)N2CCN(c3ccccc3)CC2)c(=O)c2cc(S(=O)(=O)N3CCCC3)ccc21	·	·	–	–
CSc1ncc2c(n1)-c1ccccc1N(Cc1ccccc1)S2(=O)=O	·	·	–	–
Cc1ncc(CO)c2c1Oc1nc(-c3ccccc3F)nc(SCC(=O)N(C)c3ccccc3)c1C2	–	–	–	-91
Cc1ccc(C)c(N2CCN(S(=O)(=O)c3c(C(=O)N4CCC(C)CC4)c(C)n(C)c3C)CC2)c1	·	·	–	–
COc1cccc(OC)c1NC(=O)C1CCCN1C(=O)Nc1cccc(Cl)c1 (stereo not given)	–	–	–	-63.0
COc1ccc(-c2noc(CSc3nc(N)c(-c4ccccc4)c(=O)[nH]3)n2)cc1	–	16µM	–	–
Cc1cc(C)c(S(=O)(=O)NCC(c2cccs2)S(=O)(=O)c2ccccc2)c(C)c1 (stereo not given)	·	?	–	–
CC(=O)CSc1nc(-c2cccs2)c(C#N)c(=O)[nH]1	–	–	14.1µM	–
C[C@@H](NCCCc1cccc(C(F)(F)F)c1)c1cccc2ccccc12	·	·	·	-68
CCN(CC)c1ccc2c(-c3ccc(S(=O)(=O)O)cc3S(=O)(=O)[O-])c3ccc(=[N+](CC)CC)cc-3oc2c1	–	?	28µM	–
NC(=S)NN=Cc1nccc2c(C(F)(F)C(F)(F)C(F)(F)F)cccc12	·	·	·	–
Cc1nc2ccccn2c1C(=O)NNC(=S)Nc1ccc(Cl)cc1	–	?	–	–
CCCNC(=S)Nc1cccc(C(F)(F)F)c1	–	–	–	–
CC(C)Cn1c(-c2cccs2)nc2ccccc21	–	–	–	–
Cc1cc2n(n1)CCC(=O)N2Cc1ccc(C(=O)Nc2ccc(F)cc2F)cc1	·	–	–	–
CCOc1ccc(CCNC(=O)Cn2ncc3c([nH]c4ccccc43)c2=O)cc1OCC	·	·	–	–
COc1ccc(-c2cc(C(F)(F)F)nc(N)n2)cc1	–	?	–	-60.6
COc1ccc(OC)c(N(C)S(=O)(=O)c2ccc3c(c2)NC(=O)CC(=O)N3)c1	·	·	–	–
O=C(CCn1c(=S)[nH]c2cc3c(cc2c1=O)OCO3)NCc1ccccc1Cl	–	–	?	-70
CCOc1ccc(CN(CCc2ccc3c(c2)OCO3)Cc2cc(OC)cc(OC)c2)cc1	·	·	–	–
Cc1ccc(-c2c(C(=O)N3CCN(c4cccc(C)c4)C(C)C3)oc(=O)c3ccccc23)cc1 (stereo not given)	·	·	–	·
O=C1CC2(CCCC2)CC(=O)N1	·	·	·	–
SMILES	B2AR arrestin	Chronic BCR inh	RXFP1 ag	RXFP1 antag
O=C(Nc1ccc(F)cc1F)c1ccc2c(O)c(S(=O)(=O)c3ccc(Cl)cc3)c(=O)[nH]c2c1	·	·	–	–
Cc1ccc(C(C)C)c(OCC(=O)Nc2ccc3c(c2)nc(CCN2CCCCC2)n3C)c1	–	?	–	-61
COc1cc(/C=N/NC(=O)c2[nH]nc3c2CCc2ccccc2-3)ccc1O	–	21µM	–	–
Oc1ccc(COC2CCCC2)c2cccnc12	–	7.31µM	–	·
O=C(CCN1C(=O)c2ccccc2S1(=O)=O)Nc1ccc(F)c(F)c1F	–	–	–	-76
COc1ccccc1OCCCCN1CCN(C(c2ccccc2)c2ccccc2)CC1	–	?	–	-80.2
Cc1ccc2c(c1)c1c(n2CC(O)CNC2CCCC2)CCCC1 (stereo not given)	–	–	–	-82
O=C(N/N=C/c1cc(Cl)c(O)c(Cl)c1)c1cc2c(ccc3ccccc32)o1	–	?	–	-81.3
COc1cc(/C=C2\COC/C(=C\c3cc(OC)c(OC)c(OC)c3)C2=O)cc(OC)c1OC	?	?	–	-62.8
O=C(COc1ccc2ccccc2c1)N1CCN(C(=O)c2ccco2)CC1	–	?	–	-84
CN(C)S(=O)(=O)c1cccc(NC(=S)Nc2cccc3cnccc23)c1	–	?	–	-71.4
Cc1ccc(OCC(=O)NC2CC(C)(C)NC(C)(C)C2)cc1C	–	–	–	-82.0
